# HTT cytoprotect = protects HTT-Q103 PC12 cells, measured by ATP. PC12 HTT-Q103 induced, cytoprotection, ATP luminescence, 40 h. Potency, µM (series often up to 56.4 µM), actives largely listed as activators. actives 0.14% (n = 230,000). AID 1471; also: nearly all actives have a fitted effect of over 45% in size
#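 Stable PC12 Q103-GFP cells in serum-supplemented, phenol red-free DMEM; induction by tebufenozide at 100 nM final; compound dose series; cell viability quantified luminescently from ATP.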
# HttQ103 aggreg = reduces HttQ103-GFP aggregates in PC12 cells; Potency, µM (doses to about 46.1 µM), hits mostly inhibitors; AID 1688; actives 1.1% (n = 220,000); PC12 HttQ103-GFP aggregates, Acumen cytometry, 40 h; also: nearly all actives have a fitted effect of over 60% in size
#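 PC12 cells with ecdysone-inducible HTT exon1 Q103-GFP, induced by 100 nM tebufenozide, given compounds in a concentration series. GFP aggregates (1–25 um, 6 SD above background) counted in lysates by laser-scanning cytometry, 488 nm excitation.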
# Epigenetic derep = regulators of epigenetic silencing causing reporter derepression in mouse cells; murine LDR cells, GFP reporter derepression, 30 h; Potency, µM (highest dose often 53.9 µM), most hits filed as activators; actives 0.2% (n = 280,000); also: nearly all actives have a fitted effect of over 60% in size
#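 Readout is the number of GFP-expressing murine LDR cells, counted by cytometry following washing. Cells were treated with compound for 30 h at 37 C; the stably integrated CMV-GFP locus is normally silent.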
# PINK1 expr mod = modulators of PINK1 expression | Potency, µM (doses to about 76.6 µM), most hits filed as activators | AID 624263 | actives 0.2% (n = 410,000) | PINK1 immunofluorescence, high-content cytometry, 24 h; active = well fitted activation curve with a large enough effect; inconclusive = small, poorly fitted or top-dose-only effect; cell line not stated here; also: nearly all actives have a fitted effect of over 65% in size
#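 Stable cell line, 250 cells/well, 12 h attachment; compounds pinned at 5 concentrations, 24 h; CCCP control. Fixed with nuclear dye, primary antibodies 12 h at 10 degrees C, secondary plus cell stain; laser-scanning cytometer read.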
# Hits are given with their value; - = inactive; ? = inconclusive; . = not tested or not shown; [ ] = dose if it differs, or a comment. Shown is part of a subset that was picked to be rich in hits. Unless noted, calls follow the shape of the dose curve; as a rule, active = well fitted curve in the direction sought with a large enough effect; inconclusive = small, poorly fitted or top-dose-only effect, or another doubt; inactive = no such curve, though single readings can be large; an effect the other way counts as inactive or inconclusive.
SMILES,HTT cytoprotect,HttQ103 aggreg,Epigenetic derep,PINK1 expr mod
CSc1cccc(Nc2cc(C(=O)NCCCN(Cc3ccccc3)C(C)C)c3ccccc3n2)c1,.,.,?,-
CCC(Oc1ccccc1)C(=O)Nc1nnc(C(F)(F)F)s1 (centres undefined),-[10 µM],25.1µM,-,-
O=C(c1ccc(S(=O)(=O)Cc2cc(F)ccc2F)c([N+](=O)[O-])c1)N1CCCC1,-,16µM,-,-
CCCSc1nsc(NC(=O)C(c2ccccc2)c2ccccc2)n1,-[10 µM],5µM,-,?
CN(C)c1ccc(-n2cccc2/C=C/[N+](=O)[O-])cc1,-,25µM,-,-
O=C(CN1CCOCC1)Nc1cccc(Br)c1,-,3.2µM,-,-
O=C1c2ccccc2C(=O)C1c1ccc(Cl)cc1,-,-,.,-
Cc1cc(N2CCN(c3ccccc3)CC2)n2ncnc2n1,-[10 µM],-[9.22 µM],-,-
CC(=O)Nc1ccc(S(=O)(=O)NCC2CCC(C(=O)N3CC(C)CC(C)C3)CC2)cc1 (centres undefined),.,.,.,-
CCOC(=O)N1CCN(Cc2ccc(O)c3ncccc23)CC1,-[10 µM],-[9.22 µM],4µM,?
CC(C)c1ccc(NC(=S)Nc2ccc(OC(F)(F)F)cc2)cc1,-[10 µM],-,-,-
O=[N+]([O-])c1ccc(C[n+]2cccc3ccccc32)cc1,-[10 µM],-,-,-
COc1ccc(-c2cc(=O)[nH]c(NCc3ccccc3)n2)cc1,-[0.074 µM],3.98µM,-,-
COc1ccc(S(=O)(=O)/N=C2\C=C(Nc3ccc(O)cc3)C(=O)c3ccccc32)cc1,.,.,.,-
CCCCCCCCn1ccc(=N)cc1,-[10 µM],-[9.22 µM],-,-
Cc1ccc(C)c(S(=O)(=O)/N=C2\C=C(NS(=O)(=O)c3ccccc3)C(=O)c3ccccc32)c1,.,.,.,-
CN(C)CCC(C(=O)c1ccccc1)c1ccccn1 (centres undefined),.,.,.,-
CC(=O)[C@]1(O)Cc2c(O)c3c(c(O)c2[C@@H](O[C@H]2C[C@H](N)[C@H](O)[C@H](C)O2)C1)C(=O)c1ccccc1C3=O,-,0.631µM,?,-
CCC(C)n1c(-c2cccc(S(=O)(=O)N(CC)CC)c2)n[nH]c1=S (centres undefined),-,-,-,-
Cn1c(=O)c2c(nc(NCCO)n2C)n(C)c1=O,-,-,-,-
C/C(=N/Nc1cc(-c2ccccc2)nc(-c2ccccc2)n1)c1ccc(O)cc1,-[10 µM],35.5µM,-,-
Cc1ccc(CNC(=O)CSCc2ccccc2C)cc1,.,.,-,-
O=c1[nH]c(/C=C/c2ccccc2)c([N+](=O)[O-])c(=O)[nH]1,.,.,.,-
COc1ccc(CCn2c(C)cc(C(=O)CSc3nc(N)cc(=O)[nH]3)c2C)cc1,-,7.08µM,-,-
Cc1cc(C(=O)Nn2c(-c3ccc(Br)cc3)nc3ccccc3c2=O)ccc1[N+](=O)[O-],-[10 µM],35µM,-,?
SMILES,HTT cytoprotect,HttQ103 aggreg,Epigenetic derep,PINK1 expr mod
CCC(CC)c1nnc(NC(=O)c2cccc(S(=O)(=O)N3CCc4ccccc43)c2)s1,-,?,-,-
CC(C)(C)CC(C)(C)NC(=O)Nc1cccc([N+](=O)[O-])c1,-[10 µM],?,-,14.1µM
O=C(O)CC(=O)Nc1cc(Cl)ccc1O,-,-,-,-
CC(C)Oc1ccc(/C=C(/NC(=O)c2ccccc2)C(=O)NC(Cc2ccccc2)C(=O)O)cc1 (centres undefined),.,.,.,-
C=CCOc1ccc(NC(=O)C2CC(=O)N(C(C)C)C2)cc1 (centres undefined),-,-,-,-
CN(Cc1ccc(Cl)cc1)C(=O)CCl,-,?,-,-
CCN1CCN(c2c(/C=C3\SC(=S)N(Cc4ccco4)C3=O)c(C)c(C#N)c(=O)n2C)CC1,-[10 µM],-[9.22 µM],7.08µM,-
COc1ccccc1N1CCN(Cc2cc(Br)c(O)c3ncccc23)CC1,-,10µM,?,?
CCS(=O)(=O)c1ccc(Sc2nncn2C)c([N+](=O)[O-])c1,-,11µM,-,-
Nc1nc(SCc2ccc(Cl)cc2Cl)nc2nc3c(cc12)CCCC3,.,-,17.8µM,?
Cc1ccc(NC(=O)C2=CCN(S(=O)(=O)c3ccc(F)cc3)CC2)cc1,.,-,-,-
C=CCSc1nnc(-c2cc3c(-c4ccccc4)nn(C)c3s2)n1C,-,-,-,-
CSc1nc(N)nc(SCC(=O)Nc2ccc(Cl)cc2)c1C#N,-,-,-,-
COC(=O)/C=C/c1cnc2ccccc2c1,-,-,-,-
O=S(=O)(c1ccc(Br)s1)N1CCN(c2cccc(C(F)(F)F)c2)CC1,.,.,-,-
Cn1cc(CN2CCC(C(=O)N3CCCC3)CC2)c(-c2ccccc2F)n1,-[10 µM],-[9.22 µM],-,-
CCN(CC)S(=O)(=O)c1ccc(C)c(NC(=S)Nc2cccc(S(=O)(=O)N3CCCCCC3)c2)c1,-[10 µM],-,-,25.1µM
O=C(CSc1nc(-c2ccco2)cc(C(F)(F)F)n1)Nc1ccccc1C(F)(F)F,3.16µM,?,-,.
Cc1cccc(N2CCN(C(=O)c3ccc(NS(=O)(=O)c4c(C)noc4C)cc3)CC2)c1C,-[10 µM],20µM,-,-
COc1ccc(C(=O)NNC(=S)NC(=O)c2cc(-c3ccccc3)nc3ccccc23)cc1,?,28.2µM,-,-
CCC1=C[C@@H]2CN(C1)Cc1c([nH]c3ccccc13)[C@@](C(=O)OC)(c1cc3c(cc1OC)N(C)[C@@H]1[C@@](O)(C(=O)OC)[C@H](OC(C)=O)[C@]4(CC)C=CCN5CC[C@]31[C@@H]54)C2,-,5.6µM,.,.
Cc1noc(C)c1CSCC(=O)N1CCN(c2ccc(F)cc2)CC1,-[10 µM],7.9µM,-,-
CC(C)OCc1cc(CN2CCN(c3cccc(C(F)(F)F)c3)CC2)c(O)c2ncccc12,.,.,?,-
CCCc1nc2ccccc2c(=O)n1/N=C/c1ccccc1O,-[0.074 µM],10µM,-,-
Cc1cc(Nc2nc3c(c(=O)n(C)c(=O)n3C)n2C)n(-c2ccc(Cl)cc2)n1,-[10 µM],-,-,-
SMILES,HTT cytoprotect,HttQ103 aggreg,Epigenetic derep,PINK1 expr mod
OC(c1ccc(Cl)c(Cl)c1)c1ncc(-c2cccc(F)c2)[nH]1 (centres undefined),.,.,.,-
N#Cc1cc(C(=O)c2cc(Br)ccc2O)cn(C2CCCCC2)c1=O,-,-,-,22.4µM
Cn1c(-c2nonc2N)nc2ccccc21,.,.,.,-
Cc1cc(C(=O)NC2CC(C)(C)Cc3c2cnn3-c2ccccc2C)c(C)o1 (centres undefined),.,.,.,-
O=C(Nc1nc2c(F)cc(F)cc2s1)c1ccc(S(=O)(=O)N2CCc3ccccc32)cc1,.,.,-,15.8µM
O=C(N/N=C/c1cc(Br)ccc1O)c1ccccc1Cl,.,4µM,-,-
COc1ccc(S(=O)(=O)NCCc2ccncc2)cc1,.,.,.,-
O=C(Nc1nc2c(s1)CN(Cc1ccccc1)CC2)C1CCC1,-[10 µM],-,-,-
Cc1ccc(S(=O)(=O)NN(Cc2ccccc2)Cc2ccccc2)cc1,.,.,.,-
Cc1cccc(N2C(=O)CC(Sc3nnc(C)s3)C2=O)c1 (centres undefined),-[10 µM],14.1µM,-,-
CN(c1ccccc1)c1ccc(/C=C/[N+](=O)[O-])cc1,-[10 µM],-,-,-
O=C(COc1ccccc1[N+](=O)[O-])N(Cc1ccccc1)c1ccccn1,.,-,-,-
Cc1cc(C)n(-c2nc(C)nc(N)n2)n1,-,0.79µM,-,-
Cc1[nH]c2c(ccc3cccnc32)c1C,-[10 µM],-[9.22 µM],-,-
CC(C)OC(=O)/C(=C/c1ccco1)c1ccccc1,-[10 µM],-[9.22 µM],-,-
O=S1(=O)C=C(Sc2nc3ccccc3s2)c2ccccc21,2µM,4.5µM,-,-

# Screens (PubChem)
